# According to the supplement of paper PMC9262897, “Low-cost anti-mycobacterial drug discovery using engineered E. coli” (Nature Communications, 2022):
# ± gives the standard deviation of the averaged measurements.
# System: E. coli TESEC Mtb Alr
# Assay: growth (OD600 after 10 h); higher = more growth (less inhibition)
# Settings: arabinose 10000000 nM; compound 0.1 mM; raw OD600 reference: median of DMSO wells […], cell-free background 0.052
# Protocol: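 TESEC Mtb Alr E. coli (ΔaraC ΔtolC ΔentC Δalr ΔdadX, arabinose-inducible Mtb Alr) or the Alr+ wild-type control strain, grown in defined M9-fructose medium without D-alanine in 96-well plates with Prestwick library compounds at 0.1 mM and 1% DMSO. Low Alr induction is 0.1 µM arabinose and high induction is 10 mM arabinose.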
row,Structure (SMILES),growth
1,CCc1cccc(CC)c1NC(=O)CN(CC(=O)O)CC(=O)O [Etifenin],0.338 ± 0.017
2,CCC(=O)[C@@]1(C)[C@H](C)C[C@H]2[C@@H]3CCC4=CC(=O)C=C[C@]4(C)[C@H]3[C@@H](O)C[C@@]21C [Rimexolone],0.365 ± 0.038
3,"Cc1cn([C@H]2C[C@H](N=[N+]=[N-])[C@@H](CO)O2)c(=O)[nH]c1=O [Zidovudine, AZT]",0.125 ± 0.017
4,O=C(CCCCCCC(=O)Nc1ccccc1)NO [Vorinostat],0.3 ± 0.021
5,CN/C(=N\CCSCc1nc[nH]c1C)NC#N [Cimetidine],0.337 ± 0.019
6,O=C(N[C@H](CO)[C@H](O)c1ccc([N+](=O)[O-])cc1)C(Cl)Cl [Chloramphenicol],0.0533 ± 0.003
